Results published in PubChem BioAssay AID624288 (National Center for Advancing Translational Sciences (NCATS), 2012).
Among all 340,000 compounds or so, about 1,400 (0.41%) were called active. Entries that show only a call come without a potency. Another 4% or so got no clear call; they are omitted. The call rests on the fitted dose curve; cell line not stated here. For the sample, actives were picked, then their nearest neighbours and some compounds at random.

Assay: qHTS for Antagonists of gsp, the Etiologic Mutation Responsible for Fibrous Dysplasia/McCune-Albright Syndrome: qHTS; further: nearly all actives have a fitted effect of over 65% in size
Details: gsp-mutant cells, cAMP HTRF, 30 min; series mostly up to 76.9 µM
How it was run: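 G418-selected cells were plated in DMEM/10% FBS for 16-24 h at 37C, then treated with compounds plus the PDE inhibitor […] (300 uM solution added) for 30 min at 37C. Intracellular cAMP was measured by HTRF after 30 min lysis at room temperature.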
Potency means the concentration at half of the fitted maximal effect.

SMILES | Potency
O=C(NCc1cccc(C(F)(F)F)c1)c1cccc(S(=O)(=O)N2CCN(Cc3ccccc3)CC2)c1 | inactive
O=C(NCc1ccc2c(c1)OCO2)c1cc(F)c(F)cc1Cl | inactive
COc1cc(Cl)c(S(=O)(=O)n2cnc(C)c2)cc1Cl | inactive
Cn1c(=O)n(C)c2cc(/C=N/NC(=O)c3cccc(Br)c3)ccc21 | inactive
COc1ccc(N(C)S(=O)(=O)c2ccc3c(c2)CC(C)N3C(=O)C2CC2)c(OC)c1 (stereo unspecified) | 31.6 µM (active)
COc1ccc(-c2oc3ncn(Cc4ccco4)c(=N)c3c2-c2ccc(OC)cc2)cc1 | 50.1 µM (active)
NC(=O)C1(Nc2ccccc2Cl)CCCC1 | inactive
COc1ccc(CCC(=O)Nc2ccc(Cl)c(S(=O)(=O)N3CCOCC3)c2)cc1OC | inactive
O=C(NNC(=O)c1ccc2ccccc2c1)c1ccc(Cl)cc1 | inactive
COc1ccc(/C=C2\SC(=O)N(CCC(=O)NC3CCS(=O)(=O)C3)C2=O)cc1 (stereo unspecified) | inactive
CC(C)Cn1cnc2c(SCc3ccc(Cl)cc3)nc(N)nc21 | inactive
CSc1ncccc1C(=O)Nc1ccc2c(c1)OCO2 | inactive
Cc1cc(N2C(=O)C(=O)/C(=C(/O)c3ccc(Cl)cc3)C2c2cccc(Br)c2)no1 (stereo unspecified) | inactive
COc1ccc(C(=O)NC2CCCc3c2cnn3-c2cccc(C)c2C)c(OC)n1 (stereo unspecified) | 39.8 µM (active)
Cc1nnc(NC(=O)c2ccc3nccnc3c2)s1 | inactive
Nc1nonc1-n1nnc(C(=O)N/N=C/c2c[nH]c3ccccc23)c1-c1ccccc1 | 31.6 µM (active)
Cc1ccc(Nc2c(O)nc[nH]c2=O)cc1C | inactive
COc1ccc(-c2nc(CCNC(=O)c3ccc(Br)o3)cs2)cc1 | 44.7 µM (active)
CC(=O)N1CCCc2cc(S(=O)(=O)N3CCCC(C(=O)N4CCN(c5cccc(Cl)c5)CC4)C3)ccc21 (stereo unspecified) | 28.2 µM (active)
COc1ccc(C2c3[nH]c4ccccc4c3CCN2CCCn2cccn2)cc1C (stereo unspecified) | inactive
CCOC(=O)c1ccc2[nH]c(C)c(CN3CCN(C)CC3)c(=O)c2c1 | inactive
Cc1sc2ncnc(N3CCC(C(=O)Nc4ccc(F)cc4Cl)CC3)c2c1C | 39.8 µM (active)
C(#CCN1CCOCC1)CCCN1CCOCC1 | inactive
O=C(Nc1ncc([N+](=O)[O-])s1)C1COc2ccccc2O1 (stereo unspecified) | 39.8 µM (active)
O=C(NC(Nc1nc2ccc([N+](=O)[O-])cc2s1)(C(F)(F)F)C(F)(F)F)c1ccccc1 | 3.98 µM (active)
COc1ccc(CCN2CC(C(=O)OCC(=O)NCc3ccccc3Cl)CC2=O)cc1OC (stereo unspecified) | inactive

SMILES | Potency
CCCCC(=O)NC(c1ccc(OC)c(OC)c1)c1ccc2cccnc2c1O (stereo unspecified) | inactive
CN(CCO)S(=O)(=O)c1ccc2c(c1)C(=O)c1cc(S(=O)(=O)N(C)CCO)ccc1-2 | 8.91 µM (active)
COc1ccc(-n2cnnc2SCC(=O)Nc2cccc(S(N)(=O)=O)c2)cc1 | inactive
CCc1nc(C)cn1S(=O)(=O)c1cc([N+](=O)[O-])ccc1Cl | inactive
O=C1C[C@@H]2c3c(cccc3CN1Cc1ccccc1)C[C@@H](O)[C@H]2O | inactive
COc1ccc(-c2nnc(SCC(=O)Nc3cccnc3Cl)n2C)cc1 | inactive
COc1cc(C(=O)N2CCN(S(=O)(=O)c3ccc(C(C)C)cc3)CC2)ccc1OCC(=O)N1CCOCC1 | inactive
COc1ccc(/C=C2\SC(=S)N(CCCC(=O)NC3CCCC3)C2=O)cc1OC | inactive
O=C(Nc1cccc(S(=O)(=O)Nc2ccc(Cl)cc2)c1)c1ccc2c(c1)OCCO2 | 35.5 µM (active)
CCc1nc(C)cn1S(=O)(=O)c1cc(OC)c(C)cc1C | 31.6 µM (active)
Cc1nn(Cc2ccc(F)cc2)c(C)c1NC(=O)c1noc2c1CCc1ccccc1-2 | 35.5 µM (active)
O=[N+]([O-])c1ccccc1/C=N/n1c(COc2ccccc2)n[nH]c1=S | inactive
COc1ccccc1CNC(=O)CCn1c(=O)sc2ccccc21 | inactive
CC(C)c1c(C(=O)N/N=C/c2ccc(-c3ccccc3)cc2)nnn1-c1nonc1N | inactive
Cc1cn(C2CC(O)C(CO)O2)c(=O)n(CCCc2ccccc2)c1=O (stereo unspecified) | inactive
Cc1noc(C)c1NC(=O)Nc1ccc2c(c1)C(=O)N([C@H](C)CO)C[C@H](C)[C@@H](CN(C)C(=O)Nc1ccccc1)O2 | inactive
COc1cc(C(=O)CCc2ccc3c(c2)OCO3)cc(OC)c1OC | inactive
O=S(=O)(Nc1ccc2ccccc2c1)N1CCCCC1 | inactive
CC1(C)N=C(N)NC(Nc2ccc(Cl)cc2)=N1 | inactive
COC(=O)Cn1nc(-c2ccccc2)c2cc(Cl)ccc21 | 31.6 µM (active)
COc1cccc(C(=O)Nc2nnc(S(=O)(=O)N3CCOCC3)s2)c1 | inactive
CC(C)CN1CC(C)C(=O)N(c2ccccc2)C1=S (stereo unspecified) | inactive
COc1ccc(S(=O)(=O)N2CCc3ccccc32)cc1C(=O)Nc1cc(S(C)(=O)=O)ccc1Cl | inactive
COc1ccc(-c2ccc3c(c2)C2CC3CCN2CCC#N)cc1 (stereo unspecified) | inactive
O=C(O)c1ccc(-n2nc(-c3ccccc3)c3ccccc3c2=O)cc1 | 44.7 µM (active)
COc1ccc(/C=C2/CCCc3ccccc3C2=O)cc1 | inactive

SMILES | Potency
CS(=O)(=O)c1ccc2nc(NC(=O)C3C4C=CC(C4)C3C(=O)O)sc2c1 (stereo unspecified) | inactive
O=C(Nc1cccc(Br)c1)c1ccc2snnc2c1 | inactive
O=C(CCc1ccccc1)Nc1ncc([N+](=O)[O-])s1 | inactive
Cc1ccc(C(=O)O)c(NC=O)c1OCc1ccccc1 | inactive
CC(=O)Nc1ccc(C(=O)Nc2cc(S(=O)(=O)N3CCOCC3)ccc2N2CCOCC2)cc1 | inactive
Cn1nccc1CNC(=O)c1ccnn1C | inactive
COc1cccc(C=CC(=O)C=CC=Cc2ccccc2)c1 | inactive
COc1ccc(Cn2cc(CN3CCS(=O)(=O)N(Cc4ccc(-c5cccc(Cl)c5)cc4)C(C)C3=O)nn2)cc1 (stereo unspecified) | inactive
CSCCC(NC(=O)COc1ccccc1)C(=O)N1CCN(c2cccc(C(F)(F)F)c2)CC1 (stereo unspecified) | inactive
O=C1COc2c1ccc(O)c2O | inactive
CCN1C[C@@H]2[C@@H]3C(=O)N(Cc4ccccc4)C(=O)[C@@H]3[C@](C)(C1=O)N2C(=O)c1ccc(C(C)(C)C)cc1 | inactive
CCOC(=O)N(Cc1ccccc1)C1CC1 | inactive
OCC1(CO)CC2(C1)CC(CO)(CO)C2 | inactive
CC(C)OC(=O)c1ccc(NCc2cc(O)ccc2O)cc1Cl | inactive
CN(C(=O)c1ccc(NC(=O)Cc2cccc(NC(=O)C3CCN(C(=O)c4ccccc4)CC3)c2)cc1)C1CC1 | inactive
NC(=O)C1(Nc2ccc(-c3ccccc3)cc2)CCCC1 | inactive
O=C(/C=C/c1ccc(Cl)cc1Cl)c1cccnc1 | inactive
Cc1ccnc(NS(=O)(=O)c2ccc(NC(=O)c3oc4ccc(F)cc4c3C)cc2)n1 | 22.4 µM (active)
COc1ccc(S(=O)(=O)N2C[C@H]3CON(C)[C@H]3C[C@H]2c2cccc(Br)c2)cc1 | inactive
Cc1ccc(-c2nn(-c3ccccc3)cc2/C=C2\SC(=S)N(CCCCCC(=O)O)C2=O)o1 | 15.8 µM (active)
Cc1ccc(S(=O)(=O)CC(=O)Nc2nnc(C)s2)cc1 | inactive
O=[N+]([O-])c1ccc(N=NNc2ccc([N+](=O)[O-])cc2)cc1 | inactive
CC(=O)OC1CCC2C3CCC4=C(CC(F)C(=O)C4)C3CCC12C (stereo unspecified) | inactive
Cc1cccc(NC(=S)N2CCC(C(=O)c3ccc(F)cc3)CC2)c1 | inactive
Cc1noc(C)c1NC(=O)Nc1ccc2c(c1)C(=O)N([C@H](C)CO)C[C@H](C)[C@@H](CN(C)S(=O)(=O)c1cn(C)cn1)O2 | inactive
COc1ccc(Nc2ccc3ccccc3c2)cc1 | inactive

SMILES | Potency
CN(C)C(=S)N=c1ssc(=S)n1Cc1ccco1 | inactive
COCC(=O)N(C)[C@H]1C[C@H]2c3cc(Oc4ccccc4C)ccc3CCN2C(=O)[C@H]1[C@H](C)O | inactive
CC(=O)OCC1(O)CC23CCC4c5ccoc5CCC4(C)C2CCC1C3 (stereo unspecified) | inactive
CCc1ccccc1NC(=O)c1ccc2snnc2c1 | inactive
Cc1ccc(/C=C2/SC(=S)N(CCC(=O)NCCCN3CCOCC3)C2=O)cc1 | inactive
O=C(O)c1ccc(S(=O)(=O)c2ccccc2)s1 | inactive
CCC1([N+](=O)[O-])COC(c2ccc(C)cc2)OC1 (stereo unspecified) | inactive
CC(C)(C)OC(=O)N1CCC(C(=O)Nc2cccc(C(=O)NCCc3ccccc3)c2)CC1 | inactive
COc1ccc(S(=O)(=O)N(C)C[C@@H]2Oc3ccc(NC(=O)Nc4c(C)noc4C)cc3C(=O)N([C@H](C)CO)C[C@@H]2C)cc1 | 7.94 µM (active)
CCSc1nsc(NC(=O)Nc2ccccc2OC)n1 | inactive
CC(=O)c1c(C)[nH]c(C(=O)COC(=O)c2cccs2)c1C | inactive
COc1cccc(C(=O)Nc2nc3ccc(S(C)(=O)=O)cc3s2)c1 | inactive
COc1ccc(/C=C2\SC(=S)N(CC(=O)NNC(=O)c3ccncc3)C2=O)cc1 | inactive
COc1ccc(-c2nn(-c3ccccc3)cc2/C=C2/SC(=S)N(CCCC(=O)O)C2=O)c(C)c1 | 31.6 µM (active)
Cc1cccc(CS(=O)(=O)c2ncc(Cl)c(C(=O)Nc3ccc(F)cc3)n2)c1 | 50.1 µM (active)
Cc1c[n+]([O-])ccc1[N+](=O)[O-] | inactive
CCc1ccc(C(=O)NNC(=O)C2CCN(c3ncnc4sc(C)c(C)c34)CC2)cc1 | inactive
COc1cccc(C(=O)Nc2nnc(S(=O)(=O)N3CCCCC3)s2)c1 | inactive
CSc1ncc(Cl)c(C(=O)Nc2cc(C)ccc2C)n1 | inactive
Cc1sc2ncnc(N3CCC(C(=O)Nc4nc5ccc(Cl)cc5s4)CC3)c2c1C | inactive
NC(CSC1(c2ccccc2)c2ccccc2-c2ccccc21)C(=O)O (stereo unspecified) | inactive
CC(=O)N1CCCc2cc(S(=O)(=O)N3CCCC(C(=O)NCc4ccc(Cl)cc4)C3)ccc21 (stereo unspecified) | inactive
N#Cc1c(-c2ccccc2)nc(SCc2cccc(C(F)(F)F)c2)[nH]c1=O | 50.1 µM (active)
